B1: Caulobacter ParB omega fusion; a variant is named by its letters at X, in order, B8GW30 (parent)
chain: MESVVVGEPGMSEGRRGLGRGLSALLGEVDAAPAQAPGEQLGGSREAPIEILQRNPDQPRRTFREEDLEDLSNSIREKGVLQPILVRPSPDTAGEYQIVAGERAWRAAQRAGLKTVPIMVRELDDLAVLEIGIIENVQRADLNVLEEALSYKVLMEKFERTQENIAQTIGKSXSHVANXMRLLXLPDEVQSYLVSGELTAXHARAIAAAADPVALAKQIIEGGLSVRETEALARKAPNLSAGKSKGGRPPRVKDTDTQALESDLSSVLGLDVSIDHRGSTGTLTITYATLEQLDDLCNRLTRGI

Whole data set: some 81,000 sequences, median “one-hybrid fitness for binding parS DNA” near -0.17, cut for the highest 2% near 0.51. For the sample, the highest values were picked, then their nearest neighbours and some sequences at random.

This assay covers variants of B1. In words: one-hybrid fitness for binding parS DNA (scaled: cognate 1, non-cognate 0); higher = stronger binding. The settings on record: with parS DNA site. The essentials: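 Fitness is the rescaled log change in variant-to-wild-type read ratio, measured by Illumina sequencing of plasmids before and after bacterial one-hybrid selection. The scale puts cognate at 1 and non-cognate at 0. Selection of Caulobacter ParB libraries, four specificity codons randomised, took place in E. coli USO with a HIS3 reporter, site 19 bp from the promoter, over 48 hours at 37°C on M9-minus-histidine with 0.1 mM IPTG and 5 mM 3-AT.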
RLET: the “one-hybrid fitness for binding parS DNA” value came to 0.783.
In the case of RTEN it was 0.349; in that of RKET, 0.799; in that of RLEY, 0.458.
The value for RKER was not above 0.2; that for RKEY was 0.401.
The value for RTEP was not above 0.2; that for RLEK was not above 0.2; that for RTET was 0.75.
AEWH: the “one-hybrid fitness for binding parS DNA” value is not above 0.2.
In the case of ISIL, the “one-hybrid fitness for binding parS DNA” value is not above 0.2.
Consider LPPC, for which the “one-hybrid fitness for binding parS DNA” value is not above 0.2.
For TELP, the “one-hybrid fitness for binding parS DNA” value is not above 0.2.
In the case of PLFM, the “one-hybrid fitness for binding parS DNA” value is not above 0.2.
The value for HICT was not above 0.2; that for SMNV was not above 0.2; that for SGQL was not above 0.2.
As to LYHP, the “one-hybrid fitness for binding parS DNA” value is not above 0.2.
In the case of RHQA it was 0.5; in that of RTQA, 0.627.
The value for RMQA was 0.574; that for DTQA was not above 0.2.
As for RWQA, the “one-hybrid fitness for binding parS DNA” value is 0.404.
In the case of RCQA it was 0.593; in that of RGQA, 0.364; in that of RDQA, not above 0.2.
In the case of RSQA it was 0.555; in that of NTQA, not above 0.2; in that of VRKH, not above 0.2.
For the variant GAVT, the “one-hybrid fitness for binding parS DNA” value was not above 0.2.
With RVVL, the “one-hybrid fitness for binding parS DNA” value is not above 0.2.
The value for YEHG was not above 0.2; that for GAFN was not above 0.2; that for CTDH was not above 0.2.
The value for PIDR was not above 0.2; that for SPPW was not above 0.2; that for IYKI was not above 0.2.
In the case of RLQA it was 0.616; in that of NLQA, not above 0.2.
In the case of CLQA, the “one-hybrid fitness for binding parS DNA” value was not above 0.2.
The value for KMPV was not above 0.2.
In the case of KSYG it was not above 0.2; in that of MYPR, not above 0.2.
In the case of AHSN it was not above 0.2.
Consider MNDG, for which the “one-hybrid fitness for binding parS DNA” value was not above 0.2.
Consider QPYH, for which the “one-hybrid fitness for binding parS DNA” value is not above 0.2.
The value for TMHS was not above 0.2; that for PTQT was not above 0.2.
For the variant RAKS, the “one-hybrid fitness for binding parS DNA” value was determined as 0.874.
In the case of RAVH it was 0.202.
As for RAKP, the “one-hybrid fitness for binding parS DNA” value was not above 0.2.
On to RAKH, for which the “one-hybrid fitness for binding parS DNA” value is 0.239.
The value for RAVS was 0.986.
In the case of RAVD it was not above 0.2.
On to TSEV, for which the “one-hybrid fitness for binding parS DNA” value was not above 0.2.
The value for RRHL was not above 0.2; that for PNHC was not above 0.2.
On to NLGV, for which the “one-hybrid fitness for binding parS DNA” value was not above 0.2.
The value for RAKG was 0.937; that for RAKQ was not above 0.2.
As to RAVF, the “one-hybrid fitness for binding parS DNA” value is not above 0.2.
In the case of RAVR it was not above 0.2.
In the case of RAKK it was not above 0.2; in that of RAVG, 0.923.
Turning to QLEL, the “one-hybrid fitness for binding parS DNA” value is not above 0.2.
The value for FTDC was not above 0.2; that for NTWT was not above 0.2.
Consider RQDS, for which the “one-hybrid fitness for binding parS DNA” value came out at 0.977.
In the case of RQDP it was not above 0.2; in that of RQNH, 0.329; in that of RQNS, 0.921.
In the case of RQDN it was 0.431; in that of RQNP, not above 0.2.
Regarding PMTF, the “one-hybrid fitness for binding parS DNA” value is not above 0.2.
With IRPV, the “one-hybrid fitness for binding parS DNA” value was not above 0.2.
As to RSLM, the “one-hybrid fitness for binding parS DNA” value was 0.32.
Consider WKDS, for which the “one-hybrid fitness for binding parS DNA” value is not above 0.2.
The value for RDKC was 0.282.
Consider RSKN, for which the “one-hybrid fitness for binding parS DNA” value was 0.443.
As for RSKP, the “one-hybrid fitness for binding parS DNA” value is not above 0.2.
Consider RCKC, for which the “one-hybrid fitness for binding parS DNA” value is 0.816.
Regarding RSKC, the “one-hybrid fitness for binding parS DNA” value came out at 0.943.
With RPKC, the “one-hybrid fitness for binding parS DNA” value was not above 0.2.
As for IDNS, the “one-hybrid fitness for binding parS DNA” value was not above 0.2.
With QCDG, the “one-hybrid fitness for binding parS DNA” value is not above 0.2.
In the case of PPSE it was not above 0.2.
The value for KIGR was not above 0.2; that for ANCC was not above 0.2; that for HRKN was not above 0.2.
As to RNVD, the “one-hybrid fitness for binding parS DNA” value was not above 0.2.
In the case of RNVP it was not above 0.2.
Take RNYY: the “one-hybrid fitness for binding parS DNA” value came to 0.297.
For the variant RNKN, the “one-hybrid fitness for binding parS DNA” value is 0.354.
In the case of RNVY it was not above 0.2; in that of RNKH, 0.219.
For RNKY, the “one-hybrid fitness for binding parS DNA” value worked out at 0.543.
Consider RNKS, for which the “one-hybrid fitness for binding parS DNA” value turned out to be 0.936.
The value for RNVS was 0.674.
The value for QADL was not above 0.2.
As to QIAH, the “one-hybrid fitness for binding parS DNA” value is not above 0.2.
The value for YERV was not above 0.2; that for YMQL was not above 0.2.
As for NLRR, the “one-hybrid fitness for binding parS DNA” value is not above 0.2.
Consider QKLQ, for which the “one-hybrid fitness for binding parS DNA” value is not above 0.2.
Regarding RIAP, the “one-hybrid fitness for binding parS DNA” value is not above 0.2.
Regarding RIFY, the “one-hybrid fitness for binding parS DNA” value worked out at 0.462.
For RIAG, the “one-hybrid fitness for binding parS DNA” value is 0.997.
In the case of RIFG, the “one-hybrid fitness for binding parS DNA” value is 0.978.
Consider RIAH, for which the “one-hybrid fitness for binding parS DNA” value turned out to be 0.279.
In the case of RIFK it was 0.283.
In the case of YDMG it was not above 0.2; in that of WYYF, not above 0.2.
Take GTPA: the “one-hybrid fitness for binding parS DNA” value was not above 0.2.
In the case of PTAE it was not above 0.2.
In the case of RYPH it was not above 0.2.
The value for RYIG was 0.793; that for RYPG was 0.545; that for RYIK was not above 0.2.
For RYIN, the “one-hybrid fitness for binding parS DNA” value stood at 0.269.
In the case of RYPN it was not above 0.2; in that of PRFW, not above 0.2; in that of CGQS, not above 0.2.
With HFIF, the “one-hybrid fitness for binding parS DNA” value was not above 0.2.
In the case of GKTS it was not above 0.2; in that of RLRH, 0.223; in that of RLRP, not above 0.2.
In the case of RLNS, the “one-hybrid fitness for binding parS DNA” value was determined as 0.932.
In the case of RLHS it was 0.96; in that of RLSD, not above 0.2.
As for RLNH, the “one-hybrid fitness for binding parS DNA” value came out at 0.252.
With RLHH, the “one-hybrid fitness for binding parS DNA” value was 0.204.
RLSN: the “one-hybrid fitness for binding parS DNA” value worked out at 0.455.
As to RLND, the “one-hybrid fitness for binding parS DNA” value was not above 0.2.
As to RLHP, the “one-hybrid fitness for binding parS DNA” value is not above 0.2.
Consider RLSS, for which the “one-hybrid fitness for binding parS DNA” value is 0.991.
In the case of RLRS it was 0.875; in that of QPVT, not above 0.2.
TWLF: the “one-hybrid fitness for binding parS DNA” value is not above 0.2.
On to MFNG, for which the “one-hybrid fitness for binding parS DNA” value was not above 0.2.
The value for MAAA was not above 0.2; that for NWPE was not above 0.2; that for TFVS was not above 0.2.
For the variant VVQN, the “one-hybrid fitness for binding parS DNA” value is not above 0.2.
In the case of YPYG it was not above 0.2; in that of IVTG, not above 0.2; in that of LDGI, not above 0.2.
The value for ACHY was not above 0.2.
In the case of RLWD it was not above 0.2; in that of RLYN, 0.487; in that of RLWN, 0.443.
Turning to RLGS, the “one-hybrid fitness for binding parS DNA” value amounted to 0.981.
Regarding RLGP, the “one-hybrid fitness for binding parS DNA” value was not above 0.2.
With RLYD, the “one-hybrid fitness for binding parS DNA” value was not above 0.2.
